# Experimental data reported in PubChem BioAssay (EPA / NIEHS).
# The source made the active and inactive calls. How the source made its calls: active means hit-call score of the fitted dose curve at least 0.9, where 1 is the maximum; inactive means score below 0.9.
# Experiments:
# Settings in all cases: mRNA level, 48 h; actives raise or lower the signal
# [1] = read-out: Glutamate-cysteine ligase catalytic (GCLC), GCLC (gene 2729); assay: LTEA_HepaRG_GCLC: Life Technologies and Expression Analysis (LTEA) Assay for Glutamate-cysteine ligase catalytic (GCLC) using HepaRG (AID 2283498)
# Procedure, shortened: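 Differentiated human HepaRG cells, plated 48 h then switched to serum-free induction medium, were exposed in duplicate for 48 h to 8 half-log concentrations topping at 100 uM in 0.5% DMSO. GCLC mRNA was quantified by qRT-PCR against ACTB, GAPDH and POLR2A.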
# [2] = read-out: growth arrest and DNA damage 45 (GADD45G), GADD45G (gene 10912); assay: LTEA_HepaRG_GADD45G: Life Technologies and Expression Analysis (LTEA) Assay for growth arrest and DNA damage 45 (GADD45G) using HepaRG (AID 2283499)
# Procedure, shortened: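 Human hepatic HepaRG line treated 48 h with chemicals (eight concentrations, half-log steps from 100 uM); transcript induction or repression of GADD45G scored by qRT-PCR versus DMSO vehicle.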
# [3] = read-out: Glutamate-cysteine ligase regulatory (GCLM), GCLM (gene 2730); assay: LTEA_HepaRG_GCLM: Life Technologies and Expression Analysis (LTEA) Assay for Glutamate-cysteine ligase regulatory (GCLM) using HepaRG (AID 2283500)
# Procedure, shortened: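 Human liver HepaRG cultures receive test chemicals for 48 hours at up to 100 uM in 0.5% DMSO. GCLM expression is measured by qRT-PCR and analysed for increases or decreases against vehicle.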
# [4] = read-out: Glutathione S-transferase M3 (GSTM3), GSTM3 (gene 2947); assay: LTEA_HepaRG_GSTM3: Life Technologies and Expression Analysis (LTEA) Assay for Glutathione S-transferase M3 (GSTM3) using HepaRG (AID 2283501)
# Procedure, shortened: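 Changes in GSTM3 expression, an oxidative-stress marker, were scored by bidirectional curve fitting against 0.5% DMSO vehicle. Human HepaRG cultures received chemicals for 48 h in duplicate, highest concentration 100 uM with half-log dilutions.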
# [5] = read-out: Heat shock 70 kDa protein 1 (HSPA1A), gene 3303; assay: LTEA_HepaRG_HSPA1A: Life Technologies and Expression Analysis (LTEA) Assay for Heat shock 70 kDa protein 1 (HSPA1A) using HepaRG (AID 2283502)
# Procedure, shortened: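 HSPA1A induction in human HepaRG liver cells is measured after 48 h of chemical treatment (100 uM maximum, 0.5% DMSO vehicle). Expression comes from qRT-PCR normalized to endogenous controls.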
# [6] = read-out: 3-Hydroxy-3-Methylglutaryl-CoA Synthase 2 (HMGCS2), HMGCS2 (gene 3158); assay: LTEA_HepaRG_HMGCS2: Life Technologies and Expression Analysis (LTEA) Assay for 3-Hydroxy-3-Methylglutaryl-CoA Synthase 2 (HMGCS2) using HepaRG (AID 2283504)
# Procedure, shortened: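 Expression of HMGCS2 in human HepaRG liver cells is measured by qRT-PCR 48 h after dosing (highest 100 uM, half-log series, 0.5% DMSO). Values come from bidirectional concentration-response fitting with DMSO as baseline.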
# [7] = read-out: HGF (gene 3082); assay: LTEA_HepaRG_HGF: Life Technologies and Expression Analysis (LTEA) Assay for Hepatocyte Growth Facto (HGF) using HepaRG (AID 2283505)
# Procedure, shortened: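 Gain or loss of HGF mRNA in human HepaRG liver cells after 48 h chemical exposure; eight concentrations up to 100 uM with 0.5% DMSO vehicle, quantified by TaqMan qRT-PCR.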
# [8] = read-out: Insulin Like Growth Factor 1 (IGF1), IGF1 (gene 3479); assay: LTEA_HepaRG_IGF1: Life Technologies and Expression Analysis (LTEA) Assay for Insulin Like Growth Factor 1 (IGF1) using HepaRG (AID 2283506)
# Procedure, shortened: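 Using human HepaRG liver cells, IGF1 transcript induction or suppression is measured 48 h after dosing across eight concentrations capped at 100 uM. Values derive from bidirectional concentration-response fitting with DMSO as baseline.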
# [9] = read-out: Intercellular Adhesion Molecule 1 (ICAM1), ICAM1 (gene 3383); assay: LTEA_HepaRG_ICAM1: Life Technologies and Expression Analysis (LTEA) Assay for Intercellular Adhesion Molecule 1 (ICAM1) using HepaRG (AID 2283507)
# Procedure, shortened: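 Gain or loss of transcript in HepaRG hepatic cells is quantified by qRT-PCR after 48 h chemical exposure (up to 100 uM, half-log steps), with DMSO as baseline.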
# [10] = read-out: Insulin-like growth factor-binding protein 1 (IGFBP1), IGFBP1 (gene 3484); assay: LTEA_HepaRG_IGFBP1: Life Technologies and Expression Analysis (LTEA) Assay for Insulin-like growth factor-binding protein 1 (IGFBP1) using HepaRG (AID 2283508)
# Procedure, shortened: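 mRNA induction or loss was quantified by qRT-PCR after 48 h chemical exposure of human HepaRG cells, with 0.5% DMSO as vehicle and baseline. Concentration-response over eight points up to 100 uM.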
# [11] = read-out: Interleukin 6 Receptor (IL6R), IL6R (gene 3570); assay: LTEA_HepaRG_IL6R: Life Technologies and Expression Analysis (LTEA) Assay for Interleukin 6 Receptor (IL6R) using HepaRG (AID 2283510);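 on AC50: TaqMan qRT-PCR signal normalized to ACTB GAPDH and POLR2A housekeeping genes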
# Procedure, shortened: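 Concentration-response in human liver HepaRG cells: eight concentrations from 100 uM downward by half-logs, 48 h exposure, 0.5% DMSO vehicle. IL6R mRNA change measured by qRT-PCR and fitted in both directions relative to vehicle.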
# [12] = read-out: Potassium channel subfamily K member 1 (KCNK1), KCNK1 (gene 3775); assay: LTEA_HepaRG_KCNK1: Life Technologies and Expression Analysis (LTEA) Assay for Potassium channel subfamily K member 1 (KCNK1) using HepaRG (AID 2283511)
# Procedure, shortened: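 Differentiated human HepaRG cells in serum-free induction medium were exposed in duplicate for 48 h to 8 half-log concentrations up to 100 uM in 0.5% DMSO. KCNK1 mRNA was measured by TaqMan qRT-PCR, normalized to ACTB, GAPDH and POLR2A, and fitted bidirectionally versus DMSO.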
# [13] = read-out: Keratin 19 (KRT19), KRT19 (gene 3880); assay: LTEA_HepaRG_KRT19: Life Technologies and Expression Analysis (LTEA) Assay for Keratin 19 (KRT19) using HepaRG (AID 2283512)
# Procedure, shortened: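 Gene-expression endpoint in the human liver line HepaRG after 48 h exposure to up to 100 uM test chemical with 0.5% DMSO vehicle; KRT19 mRNA by qRT-PCR, analyzed bidirectionally versus DMSO.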
# [14] = read-out: JUN Transcription Factor, JUN (gene 3725); assay: LTEA_HepaRG_JUN: Life Technologies and Expression Analysis (LTEA) Assay for JUN Transcription Factor using HepaRG (AID 2283513)
# Procedure, shortened: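 Human HepaRG liver cells receive test chemicals in 0.5% DMSO for 48 h across an eight-point range topping at 100 uM. Expression changes in JUN are scored in both directions against the DMSO vehicle.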
# [15] = read-out: Lipase C (LIPC), LIPC (gene 3990); assay: LTEA_HepaRG_LIPC: Life Technologies and Expression Analysis (LTEA) Assay for Lipase C (LIPC) using HepaRG (AID 2283514)
# Procedure, shortened: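 Differentiated human HepaRG cells in serum-free induction medium were exposed in duplicate for 48 h to eight concentrations (top 100 uM, half-log steps, 0.5% DMSO). LIPC mRNA was quantified by TaqMan qRT-PCR, normalized to ACTB, GAPDH and POLR2A, with bidirectional fitting versus DMSO.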
# [16] = read-out: MicroRNA 122 (MIR122), gene 406906; assay: LTEA_HepaRG_MIR122: Life Technologies and Expression Analysis (LTEA) Assay for MicroRNA 122 (MIR122) using HepaRG (AID 2283516); further: the transcript read is the microRNA miR-122
# Procedure, shortened: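 HepaRG, 48 h exposure, 8-pt half-log from 100 uM, 0.5% DMSO; TaqMan qRT-PCR; bidirectional fit vs DMSO.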
# [17] = read-out: matrix metalloproteinase-10 (MMP10), MMP10 (gene 4319); assay: LTEA_HepaRG_MMP10: Life Technologies and Expression Analysis (LTEA) Assay for matrix metalloproteinase-10 (MMP10) using HepaRG (AID 2283517)
# Procedure, shortened: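 HepaRG, collagen I, ~100,000 cells/well; serum-free induction medium; 48 h exposure, duplicate, 8-pt half-log to 100 uM, 0.5% DMSO. Readout: TaqMan qRT-PCR, normalized to ACTB/GAPDH/POLR2A; bidirectional fit vs DMSO.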
# [18] = read-out: Hypoxia-inducible factor 1-alpha (Homo sapiens) (UniProt Q16665); assay: LTEA_HepaRG_HIF1A: Life Technologies and Expression Analysis (LTEA) Assay for Hypoxia-inducible factor 1 (HIF1A) Trancription factor using HepaRG (AID 2283503)
# Procedure, shortened: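 HepaRG, 48 h exposure, 8-pt half-log series from 100 uM, 0.5% DMSO vehicle, duplicates. Readout: HIF1A transcript by qRT-PCR (Fluidigm array), housekeeping-normalised. Bidirectional curve fit vs DMSO baseline.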
# [19] = read-out: Lipoprotein lipase (LPL), LPL (gene 4023); assay: LTEA_HepaRG_LPL: Life Technologies and Expression Analysis (LTEA) Assay for Lipoprotein lipase (LPL) using HepaRG (AID 2283515)
# Procedure, shortened: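 Differentiated human HepaRG cells in serum-free induction medium were exposed in duplicate for 48 h to eight half-log concentrations (top 100 uM) in 0.5% DMSO. LPL mRNA was quantified by TaqMan qRT-PCR, normalized to ACTB, GAPDH and POLR2A.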
# [20] = read-out: Interleukin 6 (IL6), IL6 (gene 3569); assay: LTEA_HepaRG_IL6: Life Technologies and Expression Analysis (LTEA) Assay for Interleukin 6 (IL6) using HepaRG (AID 2283509)
# Procedure, shortened: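 Differentiated human HepaRG cells, plated 48 h then switched to serum-free induction medium, were exposed in duplicate for 48 h to eight half-log concentrations up to 100 uM in 0.5% DMSO. IL6 mRNA measured by qRT-PCR, normalized to ACTB/GAPDH/POLR2A.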
# Sequence of Hypoxia-inducible factor 1-alpha (Homo sapiens) (Q16665 whole entry, looked up): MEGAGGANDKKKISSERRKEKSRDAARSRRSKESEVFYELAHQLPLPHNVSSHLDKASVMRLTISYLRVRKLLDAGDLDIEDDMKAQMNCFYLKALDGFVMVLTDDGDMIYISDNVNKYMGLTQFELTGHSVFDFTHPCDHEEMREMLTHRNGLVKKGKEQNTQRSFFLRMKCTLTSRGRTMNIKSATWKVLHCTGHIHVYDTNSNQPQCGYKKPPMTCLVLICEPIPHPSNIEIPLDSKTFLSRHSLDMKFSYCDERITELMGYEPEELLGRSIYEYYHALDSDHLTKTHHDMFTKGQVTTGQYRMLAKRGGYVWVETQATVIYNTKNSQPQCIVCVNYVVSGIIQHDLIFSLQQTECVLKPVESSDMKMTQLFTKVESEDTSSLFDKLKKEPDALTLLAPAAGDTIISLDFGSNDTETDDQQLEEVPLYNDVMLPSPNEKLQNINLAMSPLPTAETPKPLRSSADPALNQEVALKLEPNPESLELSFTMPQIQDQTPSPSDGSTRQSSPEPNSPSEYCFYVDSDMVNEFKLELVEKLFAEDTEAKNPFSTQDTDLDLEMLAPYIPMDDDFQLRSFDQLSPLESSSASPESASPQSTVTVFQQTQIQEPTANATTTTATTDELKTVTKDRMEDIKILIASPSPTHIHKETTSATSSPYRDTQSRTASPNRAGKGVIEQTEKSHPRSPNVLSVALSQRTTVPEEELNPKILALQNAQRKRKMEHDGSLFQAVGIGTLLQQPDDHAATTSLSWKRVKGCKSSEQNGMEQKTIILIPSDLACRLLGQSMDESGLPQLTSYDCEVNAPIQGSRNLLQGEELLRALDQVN
smiles,measurement,setting,value
O=S1(=O)CCCO1,outcome,[1],inactive
same,outcome,[2],inactive
same,outcome,[3],inactive
same,outcome,[4],inactive
same,outcome,[5],inactive
same,outcome,[6],inactive
same,outcome,[7],inactive
same,outcome,[8],inactive
same,outcome,[9],inactive
same,outcome,[10],inactive
same,outcome,[11],inactive
same,outcome,[12],inactive
same,outcome,[13],inactive
same,outcome,[14],inactive
same,outcome,[15],inactive
same,outcome,[16],inactive
same,outcome,[17],inactive
COc1cc(C(C)C)c2c(c1)S(=O)(=O)N(COc1cc(=O)n3cccc(OCCN4CCCCC4)c3n1)C2=O,AC50,[1],12.5 µM (active)
same,AC50,[2],19.1 µM (active)
same,outcome,[3],inactive
same,AC50,[5],19.7 µM (active)
same,outcome,[18],inactive
same,AC50,[6],20 µM (active)
same,AC50,[7],12.5 µM (active)
same,outcome,[8],inactive
same,outcome,[9],inactive
same,outcome,[10],inactive
same,AC50,[11],12.5 µM (active)
same,outcome,[12],inactive
same,AC50,[13],12.5 µM (active)
same,outcome,[14],inactive
same,AC50,[19],21.2 µM (active)
same,AC50,[16],23.4 µM (active)
same,AC50,[17],21.1 µM (active)
Cc1ncc([C@@H](CCCCCCc2ccc3c(n2)NCCC3)CC(=O)O)cn1,outcome,[1],inactive
same,outcome,[2],inactive
same,outcome,[3],inactive
same,outcome,[4],inactive
same,outcome,[6],inactive
same,outcome,[7],inactive
same,outcome,[8],inactive
same,outcome,[9],inactive
same,outcome,[10],inactive
same,outcome,[20],inactive
same,outcome,[11],inactive
same,outcome,[12],inactive
same,outcome,[13],inactive
same,outcome,[14],inactive
same,outcome,[15],inactive
same,AC50,[19],0.382 µM (active)
same,outcome,[16],inactive
same,outcome,[17],inactive
CC1(C)C(=O)N(Cl)C(=O)N1Cl,outcome,[1],inactive
same,outcome,[2],inactive
same,outcome,[3],inactive
same,outcome,[4],inactive
same,outcome,[18],inactive
same,outcome,[6],inactive
same,outcome,[7],inactive
same,outcome,[8],inactive
same,outcome,[9],inactive
same,outcome,[10],inactive
same,outcome,[20],inactive
same,outcome,[11],inactive
same,outcome,[12],inactive
same,outcome,[13],inactive
same,outcome,[14],inactive
same,outcome,[15],inactive
same,outcome,[19],inactive
same,outcome,[16],inactive
same,outcome,[17],inactive
NC(N)=O,outcome,[1],inactive
same,outcome,[2],inactive
same,outcome,[3],inactive
same,outcome,[4],inactive
same,outcome,[6],inactive
same,outcome,[7],inactive
same,outcome,[8],inactive
same,outcome,[9],inactive
same,outcome,[10],inactive
same,outcome,[20],inactive
same,outcome,[11],inactive
same,outcome,[12],inactive
same,outcome,[13],inactive
same,outcome,[14],inactive
same,outcome,[15],inactive
same,outcome,[16],inactive
same,outcome,[17],inactive
CCn1nc(C)c2c1C(=O)NCC(c1ccc(O)cc1)=N2,outcome,[1],inactive
same,outcome,[2],inactive
same,outcome,[3],inactive
same,outcome,[4],inactive
same,outcome,[18],inactive
same,outcome,[6],inactive
same,outcome,[7],inactive
same,outcome,[8],inactive
same,outcome,[9],inactive
same,outcome,[10],inactive
same,outcome,[20],inactive
same,outcome,[11],inactive
same,outcome,[12],inactive
same,AC50,[13],1.84 µM (active)
same,outcome,[14],inactive
same,outcome,[15],inactive
same,outcome,[19],inactive
same,outcome,[16],inactive
same,outcome,[17],inactive
CCCCCCCC1CCC(=O)O1 (stereo not given),outcome,[1],inactive
same,outcome,[2],inactive
same,outcome,[3],inactive
same,outcome,[4],inactive
same,outcome,[18],inactive
same,outcome,[6],inactive
same,outcome,[8],inactive
same,outcome,[9],inactive
same,outcome,[10],inactive
same,outcome,[20],inactive
same,outcome,[11],inactive
same,outcome,[12],inactive
same,outcome,[13],inactive
same,outcome,[14],inactive
same,outcome,[15],inactive
same,outcome,[19],inactive
same,outcome,[16],inactive
same,outcome,[17],inactive
